We go through 64 compounds from the antibiotic and cytotoxicity screens of Wong et al. (2023).

The structures appear in SMILES notation. Screen size: about 39,000 compounds; about 3,300 (8.5%) were called active. This is one part of a sample in which actives are shown more often than they occur.

The assay concerns HepG2. In words: cytotoxicity call (relative viability < 0.9). Particulars: 10 µM.
Take `C[C@@H]1CN([C@@H](C)CO)C(=O)c2cc(C#C[C@@H](C)O)cnc2O[C@H]1CN(C)C(=O)CN1CCOCC1`: the cytotoxicity call is “inactive”.

Consider `Cc1ccc(S(=O)(=O)Nc2ccc3c(c2)C(=O)N([C@@H](C)CO)C[C@@H](C)[C@@H](CN(C)Cc2ccc4c(c2)OCO4)OCCCC[C@H](C)O3)cc1`, for which the cytotoxicity call was “inactive”.

With `N=C(NO)NCC[C@H](N)C(=O)O`, the cytotoxicity call was “inactive”.

`C[C@@H]1CN([C@H](C)CO)C(=O)c2cc(NC(=O)Nc3ccc(C(F)(F)F)cc3)ccc2O[C@@H](C)CCCCO[C@H]1CN(C)S(C)(=O)=O`: the cytotoxicity call is “active”.

For `C[C@@H]1CN([C@H](C)CO)C(=O)c2cc(NC(=O)NC3CCCCC3)ccc2O[C@@H](C)CCCCO[C@H]1CN(C)C(=O)Nc1ccc(C(F)(F)F)cc1`, the cytotoxicity call was “inactive”.

Turning to `CNC(=O)C(=O)NCCc1c[nH]c2ccccc12`, the cytotoxicity call was “inactive”.

Turning to `COc1ccc(S(=O)(=O)Nc2ccc3c(c2)C(=O)N([C@@H](C)CO)C[C@@H](C)[C@@H](CN(C)Cc2ccc(C(F)(F)F)cc2)OCCCC[C@@H](C)O3)cc1`, the cytotoxicity call was “active”.

Consider `COc1ccc(S(=O)(=O)N(C)C[C@H]2Oc3c(NC(=O)Nc4cccc5ccccc45)cccc3C(=O)N([C@H](C)CO)C[C@@H]2C)cc1`, for which the cytotoxicity call was “active”.

Turning to `COc1ccc(C=Cc2cc(O)cc(O[C@@H]3O[C@H](CO)[C@@H](O)[C@H](O)[C@H]3O)c2)cc1`, the cytotoxicity call is “inactive”.

For `C[C@H]1CN([C@@H](C)CO)C(=O)c2cc(NC(=O)Nc3ccc4c(c3)OCO4)ccc2O[C@H]1CN(C)C(=O)Nc1ccc(C(F)(F)F)cc1`, the cytotoxicity call was “inactive”.

On to `COc1ccccc1-c1cccc(-c2nc(C(=O)N3CCCCC3)cc3c2[C@@H](CCO)N([S@](=O)C(C)(C)C)C3)c1`, for which the cytotoxicity call is “inactive”.

Regarding `C[C@@H]1CN([C@@H](C)CO)C(=O)c2cc(C#CCN(C)C)cnc2O[C@H]1CN(C)C(=O)c1ccc2c(c1)OCO2`, the cytotoxicity call is “inactive”.

In the case of `COc1ccc(CN(C)C[C@@H]2Oc3c(NS(=O)(=O)c4cn(C)cn4)cccc3C(=O)N([C@@H](C)CO)C[C@@H]2C)cc1`, the cytotoxicity call is “inactive”.

Regarding `COc1ccc(S(=O)(=O)Nc2ccc3c(c2)C(=O)N([C@@H](C)CO)C[C@@H](C)[C@@H](CN(C)Cc2ccc(Cl)c(Cl)c2)O3)cc1`, the cytotoxicity call was “active”.

Consider `CNC(=O)[C@H]1C[C@H]2CCN(S(=O)(=O)N(C)C)C[C@H]2O1`, for which the cytotoxicity call is “inactive”.

`C[C@H](CO)N1C[C@H](C)[C@@H](CN(C)Cc2ccc(Cl)c(Cl)c2)Oc2ccc(NC(=O)CCC(F)(F)F)cc2CC1=O`: the cytotoxicity call is “inactive”.

As to `COc1ccc(S(=O)(=O)N2C[C@H](O)COC[C@@H]3O[C@@H](CC(=O)N[C@@H]4CCN(Cc5ccccc5)C4)CC[C@H]32)cc1`, the cytotoxicity call was “inactive”.

For the compound `C[C@H](CO)N1C[C@H](C)[C@H](CN(C)Cc2ccncc2)Oc2ccc(NC(=O)Nc3cccc4ccccc34)cc2CC1=O`, the cytotoxicity call was “active”.

In the case of `C[C@@H]1CN([C@H](C)CO)C(=O)Cc2cc(NC(=O)Nc3cccc4ccccc34)ccc2O[C@@H]1CN(C)Cc1ccc(Cl)c(Cl)c1`, the cytotoxicity call was “active”.

As to `O=C(c1ccccc1)N1Cc2ccccc2[C@H]2OC(c3ccc(OCCCO)cc3)=N[C@@]2(Cc2ccccc2)C1=O`, the cytotoxicity call was “inactive”.

With `Cc1ccc(S(=O)(=O)N(C)C[C@@H]2OCCCC[C@@H](C)Oc3ccc(NC(=O)c4ccccc4)cc3C(=O)N([C@@H](C)CO)C[C@H]2C)cc1`, the cytotoxicity call was “inactive”.

On to `O=C1[C@@H]2[C@H](C(=O)N1c1ccccc1)C13COC[C@H](c4ccccc4)N1C(=O)C2(C(=O)NCCc1c[nH]c2ccccc12)O3` (some centres undefined), for which the cytotoxicity call is “inactive”.

On to `COCCN1C[C@H]2CN(Cc3nccn3C)C[C@H]2C1=O`, for which the cytotoxicity call was “inactive”.

In the case of `CO[C@H]1CN(C)C(=O)c2cc(NS(=O)(=O)CC(F)(F)F)ccc2OC[C@@H](C)N(Cc2ccccn2)C[C@@H]1C`, the cytotoxicity call is “inactive”.

As for `COCCNC(=O)[C@H]1[C@H](CO)[C@H]2Cn3c(cccc3=O)[C@@H]1N2S(=O)(=O)c1ccccc1C`, the cytotoxicity call is “inactive”.

For `C[C@@H]1CN([C@H](C)CO)C(=O)Cc2cc(NC(=O)Nc3ccccc3)ccc2O[C@@H]1CN(C)S(=O)(=O)c1cn(C)cn1`, the cytotoxicity call was “inactive”.

On to `C[C@@H]1CN([C@@H](C)CO)C(=O)Cc2cc(NC(=O)Nc3ccc(C(F)(F)F)cc3)ccc2O[C@H]1CN(C)Cc1ccc(C(=O)O)cc1`, for which the cytotoxicity call was “inactive”.

For `C[C@@H]1CCCCO[C@H](CN(C)CC2CC2)[C@@H](C)CN([C@H](C)CO)C(=O)c2cc(NC(=O)Nc3ccc4c(c3)OCO4)ccc2O1`, the cytotoxicity call is “inactive”.

Regarding `CO[C@@H](CN(C)S(=O)(=O)c1cn(C)cn1)[C@H](C)CN(C(=O)Nc1ccc(C(F)(F)F)cc1)[C@@H](C)CO`, the cytotoxicity call was “inactive”.

`C[C@H]1CC/C=C\[C@H]2O[C@@]34C=CCN(CCN5CCOCC5)C(=O)[C@H]3N(CCO)C(=O)[C@@H]4[C@@H]2C(=O)O1`: the cytotoxicity call was “inactive”.

`C[C@H]1CN([C@@H](C)CO)C(=O)c2cc(C#CCc3ccccc3)cnc2O[C@H]1CN(C)C(=O)C1CCOCC1`: the cytotoxicity call is “inactive”.

For `C[C@H]1CN([C@@H](C)CO)C(=O)c2cccc(NS(C)(=O)=O)c2O[C@H]1CN(C)C(=O)NC1CCCCC1`, the cytotoxicity call is “inactive”.

On to `C[C@@H]1CN([C@H](C)CO)C(=O)Cc2cc(NS(=O)(=O)c3ccccc3)ccc2O[C@H]1CN(C)Cc1ccc(C(=O)O)cc1`, for which the cytotoxicity call was “inactive”.

As for `C[C@@H]1CCCCO[C@@H](CN(C)Cc2ccc(Cl)c(Cl)c2)[C@@H](C)CN([C@H](C)CO)C(=O)c2cc(NC(=O)Cc3ccccc3)ccc2O1`, the cytotoxicity call is “active”.

Turning to `COc1ccc(COCC23Oc4ccccc4[C@H]([C@H]2COC(=O)NCCCCCC(=O)NO)n2c(c4c(c(C(C)=O)c2=O)C(=O)N(C)C4=O)N3C)cc1`, the cytotoxicity call is “inactive”.

With `C[C@@H]1CCCCO[C@H](CN(C)C(=O)Nc2ccc(C(F)(F)F)cc2)[C@@H](C)CN([C@H](C)CO)C(=O)c2cc(NS(=O)(=O)c3cn(C)cn3)ccc2O1`, the cytotoxicity call was “inactive”.

On to `C[C@@H]1CN([C@H](C)CO)C(=O)Cc2cc(NC(=O)Nc3cccc4ccccc34)ccc2O[C@H]1CN(C)Cc1ccc(Oc2ccccc2)cc1`, for which the cytotoxicity call is “inactive”.

`C[C@@]12CC[C@@H]3c4ccc(O)cc4C[C@H](CCCCCCCCC[S@@](=O)CCCC(F)(F)C(F)(F)F)[C@@H]3[C@@H]1CC[C@@H]2O`: the cytotoxicity call is “inactive”.

`COc1ccc(-c2c(C)oc3ccc(Cl)cc23)cc1`: the cytotoxicity call was “active”.

Turning to `C[C@@H]1CN([C@H](C)CO)C(=O)Cc2cc(NS(=O)(=O)c3ccccc3)ccc2O[C@H]1CN(C)Cc1ccc(Oc2ccccc2)cc1`, the cytotoxicity call was “active”.

Regarding `COc1ccc(NC(=O)Nc2ccc3c(c2)C(=O)N([C@H](C)CO)C[C@H](C)[C@H](CN(C)Cc2ccc(C(F)(F)F)cc2)OCCCC[C@@H](C)O3)cc1`, the cytotoxicity call was “inactive”.

Regarding `C[C@@H]1CN([C@H](C)CO)C(=O)c2cccc(NS(C)(=O)=O)c2O[C@@H]1CN(C)Cc1ccc2c(c1)OCO2`, the cytotoxicity call is “inactive”.

Consider `C[C@H](CO)N1C[C@H](C)[C@H](CN(C)S(=O)(=O)c2cn(C)cn2)Oc2ccc(NC(=O)Nc3ccc4c(c3)OCO4)cc2C1=O`, for which the cytotoxicity call is “inactive”.

On to `C[C@@H]1CCCCO[C@H](CN(C)C(=O)Nc2ccc(F)cc2)[C@H](C)CN([C@@H](C)CO)C(=O)c2cc(NC(=O)C3CCCCC3)ccc2O1`, for which the cytotoxicity call was “inactive”.

Consider `C=CCC[C@@H](Cc1ccc(F)cc1)C(=O)OC[C@@H](Cc1ccccc1)NC(=O)[C@H](CC=C)CC(=O)N[C@@H](CO)Cc1ccccc1`, for which the cytotoxicity call was “inactive”.

On to `COc1ccc(NC(=O)Nc2ccc3c(c2)C(=O)N([C@H](C)CO)C[C@H](C)[C@H](CN(C)S(=O)(=O)c2c(C)noc2C)OCCCC[C@H](C)O3)cc1`, for which the cytotoxicity call is “inactive”.

With `COc1ccc(S(=O)(=O)Nc2cccc3c2O[C@H](CN(C)Cc2ccc(Oc4ccccc4)cc2)[C@H](C)CN([C@@H](C)CO)C3=O)cc1`, the cytotoxicity call was “active”.

Turning to `O=C(C[C@@H]1C=C[C@@H](NS(=O)(=O)c2ccc(F)cc2)[C@@H](CO)O1)NCCN1CCCCC1`, the cytotoxicity call was “inactive”.

Consider `C[C@@H]1CN([C@@H](C)CO)C(=O)c2cc(NS(=O)(=O)c3ccc(F)cc3)ccc2O[C@@H](C)CCCCO[C@@H]1CN(C)C(=O)Nc1ccc(F)cc1`, for which the cytotoxicity call is “inactive”.

On to `C[C@@H]1CN([C@@H](C)CO)C(=O)c2cccc(NC(=O)c3cnccn3)c2O[C@@H]1CN(C)C(=O)Nc1ccccc1`, for which the cytotoxicity call is “inactive”.

For the compound `COc1ccc(S(=O)(=O)N(C)C[C@H]2OCCCC[C@@H](C)Oc3ccc(NC(=O)NC4CCCCC4)cc3C(=O)N([C@@H](C)CO)C[C@@H]2C)cc1`, the cytotoxicity call is “active”.

Turning to `COc1ccc(S(=O)(=O)N(C)C[C@H]2Oc3ccc(NS(=O)(=O)c4ccccc4)cc3CC(=O)N([C@H](C)CO)C[C@H]2C)cc1`, the cytotoxicity call was “inactive”.

Consider `C[C@H]1CCCCO[C@@H](CN(C)Cc2ccc3c(c2)OCO3)[C@@H](C)CN([C@@H](C)CO)C(=O)c2cc(NS(=O)(=O)c3ccc(Cl)cc3)ccc2O1`, for which the cytotoxicity call is “inactive”.

Take `C[C@@H]1CN([C@@H](C)CO)S(=O)(=O)c2ccc(C#Cc3ccncc3)cc2O[C@@H]1CN(C)C(=O)C1CCCCC1`: the cytotoxicity call was “active”.

Consider `COc1ccc(NC(=O)N(C)C[C@@H]2OCc3ccccc3-c3c(n(C)c4ccccc34)C(=O)N([C@H](C)CO)C[C@@H]2C)c(OC)c1`, for which the cytotoxicity call is “inactive”.

`O=c1ccc(=O)n(CCO)[nH]1`: the cytotoxicity call is “inactive”.

As to `C[C@@H]1CN([C@@H](C)CO)C(=O)c2cc(NS(=O)(=O)c3ccc(Cl)cc3)ccc2O[C@@H](C)CCCCO[C@H]1CN(C)C(=O)CCC(F)(F)F`, the cytotoxicity call is “inactive”.

In the case of `COc1ccc(CN(C)C[C@H]2OCCCC[C@@H](C)Oc3ccc(NS(=O)(=O)c4c(C)noc4C)cc3C(=O)N([C@H](C)CO)C[C@@H]2C)cc1`, the cytotoxicity call was “inactive”.

Regarding `CC[N+](C)(CC)Cc1ccccc1`, the cytotoxicity call is “inactive”.

Turning to `Cc1nc(-c2cccc(F)c2)cs1`, the cytotoxicity call was “inactive”.

In the case of `COc1ccc(S(=O)(=O)N(C)C[C@@H]2OCCCC[C@@H](C)Oc3ccc(NS(=O)(=O)c4ccc(Cl)cc4)cc3C(=O)N([C@@H](C)CO)C[C@H]2C)cc1`, the cytotoxicity call is “active”.

With `COc1ccc(S(=O)(=O)N(C)C[C@H]2Oc3c(cccc3N(C)C)C(=O)N([C@H](C)CO)C[C@@H]2C)cc1`, the cytotoxicity call is “inactive”.

As to `C[C@@H]1CN([C@@H](C)CO)C(=O)c2cccc(NC(=O)Nc3ccc(F)cc3)c2O[C@H]1CN(C)CC1CCCCC1`, the cytotoxicity call is “inactive”.

`C[C@H](CO)N1C[C@H](C)[C@H](CN(C)C(=O)Nc2ccccc2)OCCCC[C@H](C)Oc2ccc(NC(=O)Nc3ccc(C(F)(F)F)cc3)cc2C1=O`: the cytotoxicity call is “inactive”.
